Assay results reported in ChEMBL document CHEMBL4513216, “Probing the Open Global Health Chemical Diversity Library for Multistage-Active Starting Points for Next-Generation Antimalarials” (ACS Infect Dis, 2020).
Screen size: about 68,000 compounds; about 2,700 (4%) showed an effect of 50% or more. The list comes from a sample in which strong results are over-represented; it also holds similar structures and randomly drawn compounds.

tested on: Plasmodium berghei; assay: Screen against P. berghei liver stage (PbLuc), transformed with Luciferase, at 2uM; format: functional, HepG2; conditions: tested at 2 uM

Question: `CCN(CC)C(=O)CSc1sc2c(O)cc(=O)[nH]c2c1C(N)=O` was tested. Which INHIBITION did it give?
Answer: -56.02%

Question: With `CS(=O)(=O)N[C@@H]1CN(C(=O)c2cccnc2)[C@@H]2CCCO[C@@H]21` as the molecule, how does the INHIBITION read?
Answer: -13.61%

Question: Which INHIBITION does the source give for `CNC(=O)C1(CCCc2cccnc2)CCCCN1` (stereo not given) here?
Answer: 32.95%

Question: With `O=C(Cc1ccc2c(c1)OCCO2)NCCc1nnc2n1CCC2` as the molecule, how does the INHIBITION read?
Answer: -29.94%

Question: Which INHIBITION does the source give for `Cc1nc(CN2CCC3(CC2)CCN(C(=O)c2cscn2)C3)cs1` here?
Answer: 36.75%

Question: How did the INHIBITION turn out when `CCN(CC)c1ncc(CNCC2CCCn3ccnc32)s1` (stereo not given) was run?
Answer: -6.64%

Question: How did the INHIBITION turn out when `CC(C)(C)C(=O)N1CCC(n2nc(-c3ccco3)ccc2=O)CC1` was run?
Answer: 17.8%

Question: How did the INHIBITION turn out when `CCc1noc(C(C)N(C)CC(=O)Nc2ccc(Br)cc2C)n1` (stereo not given) was run?
Answer: 53.57%

Question: `O=C1CC2(CCN(c3nncs3)C2)CN1c1ccc2c(c1)OCCO2` (stereo not given) was tested. Which INHIBITION did it give?
Answer: 58.16%

Question: `Cn1nc(C2CCNCC2)c2c(C(=O)NC3CC3)cc(C3CC3)nc21` was tested. Which INHIBITION did it give?
Answer: 40.28%

Question: How did the INHIBITION turn out when `COc1ccc(OC)c(C2CCN(c3ccc4cc[nH]c4n3)C2)c1` (stereo not given) was run?
Answer: 29.98%

Question: With `CC(C)CNc1nnc(SC(C(=O)NCc2cccnc2)C(C)C)s1` (stereo not given) as the molecule, how does the INHIBITION read?
Answer: -16.56%

Question: `OC(CNCc1ccccc1C(F)(F)F)c1ccccc1` (stereo not given) was tested. Which INHIBITION did it give?
Answer: -2.86%

Question: How did the INHIBITION turn out when `O=S(=O)(c1ccccc1F)N1CCCCC1c1cc[nH]n1` (stereo not given) was run?
Answer: -16.62%

Question: For `CCC(C)NC(=O)CS(=O)(=O)Cc1cc(C)ccc1C` (stereo not given), which INHIBITION is on record?
Answer: -10.29%

Question: For `COC(=O)[C@H](CSC)Nc1nc(C2CCCC2)nc2c1cnn2C`, which INHIBITION is on record?
Answer: 43.28%

Question: How did the INHIBITION turn out when `Cc1nc(C2CCCN(C(=O)c3c[nH]c(C(C)C)n3)C2)no1` (stereo not given) was run?
Answer: 13.3%

Question: `COc1ccc(Cl)cc1CN(C)CC(=O)Nc1ccnn1C(C)C1CC1` (stereo not given) was tested. Which INHIBITION did it give?
Answer: -13.72%

Question: For `Cc1cc(C)cc(N(C)S(=O)(=O)c2cc(C(=O)O)cs2)c1`, which INHIBITION is on record?
Answer: -8.84%

Question: For `NC1CCc2c(ccc(=O)n2CC2CC2)C1` (stereo not given), which INHIBITION is on record?
Answer: 24.86%

Question: For `CC(C)NC(=O)C1CCc2nnc(CNC(=O)C3CC3)n21` (stereo not given), which INHIBITION is on record?
Answer: 52.23%

Question: For `CCCc1cc(C(=O)N(C)Cc2cccc3cnccc23)n(C)n1`, which INHIBITION is on record?
Answer: 19.91%

Question: How did the INHIBITION turn out when `CC(C)NC(=O)NCc1nnc2n1C(C(=O)N(C)C)CC2` (stereo not given) was run?
Answer: 24.34%

Question: Which INHIBITION does the source give for `Cc1ccc(S(=O)(=O)NC(=O)C2(c3ccc(F)cc3)CCC2)c(C)c1` here?
Answer: -2.2%

Question: For `Cc1cc(NCc2cc3n(n2)CCCN(C(=O)C2CCC2)C3)ncn1`, which INHIBITION is on record?
Answer: 19.13%

Question: How did the INHIBITION turn out when `CC(C)N1CCC(C(=O)N2CCC(C(O)c3nccn3C)CC2)CC1` (stereo not given) was run?
Answer: 6.4%

Question: How did the INHIBITION turn out when `Cc1ccc(N(C)Cc2nnnn2C2CC2)c(C)c1` was run?
Answer: -11.28%

Question: How did the INHIBITION turn out when `COc1ccc(CCN2CCOC(Cn3nc(C)nc3C)C2)cc1` (stereo not given) was run?
Answer: 34.97%

Question: For `CN1CCC2(C=C(C(=O)N(C)C)c3ccccc32)CC1`, which INHIBITION is on record?
Answer: -10.89%

Question: How did the INHIBITION turn out when `CC1CCCCN1CCNC(=O)c1ccn(-c2cccc(F)c2)n1` (stereo not given) was run?
Answer: 2.18%

Question: With `CCCNC(=O)Nc1ccn(CCCOC)n1` as the molecule, how does the INHIBITION read?
Answer: -27.36%

Question: Which INHIBITION does the source give for `Cc1nc(CN(C)C2CCCN(c3ccccc3)C2)no1` (stereo not given) here?
Answer: 74.35%

Question: Which INHIBITION does the source give for `CC[C@@H]1N(Cc2ccccn2)CCC[C@]12CCC(=O)N2CCOC` here?
Answer: 51.05%

Question: `COc1ncccc1CN1CC[C@@]2(O)CCN(C(=O)C3CCC3)C[C@H]2C1` was tested. Which INHIBITION did it give?
Answer: 27.85%

Question: With `Cc1cc(C)c(CNC(=O)NCC2Cc3ccccc32)c(=O)[nH]1` (stereo not given) as the molecule, how does the INHIBITION read?
Answer: 45.16%

Question: For `Cc1cc(N(C)CCC(O)c2ccccc2)n2nccc2n1` (stereo not given), which INHIBITION is on record?
Answer: 26.35%

Question: With `Cc1c(C2N3CC4(C(C)C)CN2CC(C(C)C)(C3)C4=O)[nH]c(=O)[nH]c1=O` (stereo not given) as the molecule, how does the INHIBITION read?
Answer: -2.5%

Question: How did the INHIBITION turn out when `CN(C)C(=O)c1cnc2n1CCN(Cc1ccsc1)C2` was run?
Answer: 54.89%

Question: Which INHIBITION does the source give for `Cc1c(F)cccc1S(=O)(=O)NCCN` here?
Answer: 39.23%

Question: `CCC1CN(Cc2cccc(C(=O)N(C)C)c2)CCN1CCOC` (stereo not given) was tested. Which INHIBITION did it give?
Answer: 2.77%

Question: How did the INHIBITION turn out when `CCN(C(=O)NCCc1cccc(F)c1F)C(C)CS(C)(=O)=O` (stereo not given) was run?
Answer: 64.2%

Question: Which INHIBITION does the source give for `CCC(NC(=O)c1cc(NC(C)=O)ccc1Cl)c1cc(C)ccn1` (stereo not given) here?
Answer: 57.75%

Question: For `O=C(Cc1ccccn1)N1CCC2(CCCN(CC3CCOCC3)C2)C1` (stereo not given), which INHIBITION is on record?
Answer: -16.36%

Question: For `Cc1nn(CCC(=O)NC2CCCOC2)c(C)c1C` (stereo not given), which INHIBITION is on record?
Answer: -3.15%

Question: Which INHIBITION does the source give for `O=C(NC1CCCN(c2ncccn2)C1)c1ccoc1` (stereo not given) here?
Answer: 36.98%

Question: `O=C(Nc1nc(-c2ccccc2)ns1)N1CCN(C(=O)C2CC2)CC1` was tested. Which INHIBITION did it give?
Answer: 7.3%

Question: `O=C(c1cnc(-c2cccs2)s1)N1CCCC(n2ccnc2)C1` (stereo not given) was tested. Which INHIBITION did it give?
Answer: 64.16%

Question: For `Cc1cnc(CN(C)CC2CCCN2c2cccnn2)cn1` (stereo not given), which INHIBITION is on record?
Answer: 47.72%

Question: `CN(Cc1noc(C2CC2)n1)C1CCN(CCn2cc(C#N)cn2)C1` (stereo not given) was tested. Which INHIBITION did it give?
Answer: -9.17%

Question: For `CCc1nc2ccccc2c(=O)n1CC1(O)CCN(CC(=O)OC)CC1`, which INHIBITION is on record?
Answer: 28.64%

Question: How did the INHIBITION turn out when `Fc1cccnc1O[C@@H]1CN(Cc2ccccn2)[C@@H]2CCCO[C@@H]21` was run?
Answer: 66.64%

Question: For `COc1ccc(CN2CCN(C(=O)c3ccc(C)n3C)CC2)cc1`, which INHIBITION is on record?
Answer: -10.64%

Question: For `Cc1cccc(C(C(=O)NCCCc2nnc3ccccn23)N(C)C)c1` (stereo not given), which INHIBITION is on record?
Answer: -0.59%

Question: With `COc1ccc(Oc2ncccc2C(F)(F)F)cc1CN1CCCC1` as the molecule, how does the INHIBITION read?
Answer: 20%

Question: Which INHIBITION does the source give for `CCCC(NC(=O)NCc1cccc(N(C)C)n1)c1ccccn1` (stereo not given) here?
Answer: -40.08%

Question: For `Cc1noc(C)c1CN1CC[C@@H]2O[C@@H](COCC(C)C)CC[C@@H]21`, which INHIBITION is on record?
Answer: 13.87%

Question: How did the INHIBITION turn out when `Cn1ccc(C(=O)N2C[C@@H]3CN(CC4CC4)CCO[C@@H]3C2)n1` was run?
Answer: 42.79%

Question: With `Cn1c(N2CC[C@H](O)C2)nc2cc(C(N)=O)ccc21` as the molecule, how does the INHIBITION read?
Answer: 26.7%

Question: How did the INHIBITION turn out when `CCCN1CCC(CC(=O)N2CCC(C(O)c3nccn3C)CC2)CC1` (stereo not given) was run?
Answer: 51.19%

Question: `O=C(c1ccco1)N1CCC[C@]2(C[C@H](Oc3ncccc3F)CO2)C1` was tested. Which INHIBITION did it give?
Answer: -9.69%

Question: How did the INHIBITION turn out when `CN(C)CCNC(=O)c1noc2c1CN(C(=O)N(C)C)CC2` was run?
Answer: 59.76%

Question: With `CC(C)CCn1ccc(NC(=O)N2CCCC2CN2CCOCC2)n1` (stereo not given) as the molecule, how does the INHIBITION read?
Answer: -39.07%

Question: With `Cc1cnn(CC2CCCN2C(=O)c2ccc(C(N)=O)cn2)c1` (stereo not given) as the molecule, how does the INHIBITION read?
Answer: 40.29%

Question: `CCc1nnc2n1CCN(C(=O)CN(C)C1CC1)C2` was tested. Which INHIBITION did it give?
Answer: -3.06%

Question: For `NC1CC(C(F)(F)F)=NC=C1c1ccccc1` (stereo not given), which INHIBITION is on record?
Answer: 25.93%
